Test results published in PubChem BioAssay AID1159580 (chemical genetic matrix, 2015).
The campaign covered roughly 5,500 compounds. About 2,000 (36%) were called active. Inconclusive results (about 18%) are left out. No stated cut-off is given here; in the data, active means normalized growth mostly below about 0.91 (no sharp cut-off); inconclusive means no clear call, values can overlap the other calls; inactive means mostly above about 0.92. The list shows a part of the results.

Assay: chemical genetic growth profiling, strain panel (AID 1159580);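 further: tested at 20 µM; growth read once vehicle control cultures reached saturation at 30 °C; 1 = growth at the plate median or of vehicle wells; lower values mean less growth of the strain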
Conditions: S. cerevisiae deletion strains, growth OD
[1] = locus YDL101C, strain DUN1, active compounds read low
[2] = locus YHR030C, strain SLT2, active compounds read low

Measured: normalized growth

N/C(=N/OC(=O)c1ccc(Cl)cc1)c1ccc(F)cc1F
inactive: locus YAR019C, strain CDC15, active compounds read low 0.896 | locus YBL105C, strain PKC1, active compounds read low 0.917 | locus YBR135W, strain CKS1, active compounds read low 0.9 | locus YBR136W, strain MEC1, active compounds read low 0.921 | locus YBR160W, strain CDC28, active compounds read low 0.903 | locus YDL017W, strain CDC7, active compounds read low 0.923 | locus YDL028C, strain MPS1, active compounds read low 0.916 | [1] 0.94 | locus YDL108W, strain KIN28, active compounds read low 0.914 | locus YDR052C, strain DBF4, active compounds read low 0.913 | locus YDR226W, strain ADK1, active compounds read low 0.899 | locus YFL029C, strain CAK1, active compounds read low 0.889 | locus YFR003C, strain YPI1, active compounds read low 0.919 | locus YFR028C, strain CDC14, active compounds read low 0.916 | locus YIL147C, strain SLN1, active compounds read low 0.91 | locus YJL128C, strain PBS2, active compounds read low 0.977 | locus YKL048C, strain ELM1, active compounds read low 0.821 | locus YMR001C, strain CDC5, active compounds read low 0.891 | locus YNL222W, strain SSU72, active compounds read low 0.913 | locus YOR061W, strain CKA2, active compounds read low 0.731 | locus YPL209C, strain IPL1, active compounds read low 0.902 | locus YPR025C, strain CCL1, active compounds read low 0.898 | locus YPR106W, strain ISR1, active compounds read low 0.947 | locus YPR111W, strain DBF20, active compounds read low 0.936 | strain NNK1, active compounds read low 0.917
active: locus YDL132W, strain cdc53, active compounds read low 0.879 | locus YDL214C, strain PRR2, active compounds read low 0.559 | locus YDR054C, strain cdc34, active compounds read low 0.871 | locus YDR477W, strain SNF1, active compounds read low 0.491 | locus YER123W, strain YCK3, active compounds read low 0.482 | locus YER133W, strain GLC7, active compounds read low 0.446 | locus YFL009W, strain cdc4, active compounds read low 0.872 | locus YFR019W, strain FAB1, active compounds read low 0.541 | locus YGR040W, strain KSS1, active compounds read low 0.505 | locus YGR052W, strain FMP48, active compounds read low 0.487 | locus YGR092W, strain DBF2, active compounds read low 0.305 | [2] 0.139 | locus YHR079C, strain IRE1, active compounds read low 0.244 | locus YHR082C, strain KSP1, active compounds read low 0.465 | locus YHR205W, strain SCH9, active compounds read low 0.21 | locus YJL095W, strain BCK1, active compounds read low 0.243 | locus YJL157C, strain FAR1, active compounds read low 0.543 | locus YJR016C, strain ILV3, active compounds read low 0.892 | locus YJR066W, strain TOR1 (second series), active compounds read low 0.239 | locus YJR066W, strain TOR1, active compounds read low 0.309 | locus YKL067W, strain YNK1, active compounds read low 0.631 | locus YKL101W, strain HSL1, active compounds read low 0.593 | locus YKL193C, strain SDS22, active compounds read low 0.887 | locus YKL203C, strain TOR2, active compounds read low 0.384 | locus YLR113W, strain HOG1, active compounds read low 0.348 | locus YLR133W, strain CKI1, active compounds read low 0.659 | locus YLR403W, strain SFP1, active compounds read low 0.419 | locus YML070W, strain DAK1, active compounds read low 0.556 | locus YMR205C, strain PFK2 (second series), active compounds read low 0.684 | locus YMR277W, strain FCP1, active compounds read low 0.881 | locus YNL006W, strain LST8, active compounds read low 0.896 | locus YNL020C, strain ARK1, active compounds read low 0.579 | locus YNL161W, strain CBK1, active compounds read low 0.894 | locus YNL183C, strain NPR1, active compounds read low 0.37 | locus YNL207W, strain RIO2, active compounds read low 0.854 | locus YNL307C, strain MCK1 (second series), active compounds read low 0.38 | locus YOL078W, strain AVO1, active compounds read low 0.879 | locus YOL136C, strain PFK27, active compounds read low 0.542 | locus YOR119C, strain RIO1, active compounds read low 0.463 | locus YOR231W, strain MKK1, active compounds read low 0.276 | locus YOR329C, strain SCD5, active compounds read low 0.899 | locus YPL031C, strain PHO85, active compounds read low 0.395 | locus YPL153C, strain RAD53, active compounds read low 0.398 | locus YPL204W, strain HRR25, active compounds read low 0.425 | locus YPL256C, strain CLN2, active compounds read low 0.368 | strain TSCII, active compounds read low 0.878

C/C(=N/NC1=NCCN1)c1ccc(F)cc1
inactive: locus YAL013W, strain DEP1, active compounds read low 1.01 | locus YBR229C, strain ROT2, active compounds read low 0.993 | locus YCL061C, strain MRC1, active compounds read low 0.997 | [1] 0.979 | locus YDR150W, strain NUM1, active compounds read low 0.907 | locus YEL061C, strain CIN8, active compounds read low 1.01 | locus YGR078C, strain PAC10, active compounds read low 0.995 | [2] 1.01 | locus YHR087W, strain rtc3, active compounds read low 0.987 | locus YJR043C, strain POL32, active compounds read low 1 | locus YJR075W, strain HOC1, active compounds read low 0.992 | locus YKL190W, strain CNB1, active compounds read low 1.01 | locus YLR039C, strain RIC1, active compounds read low 1.04 | locus YLR058C, strain SHM2 (second series), active compounds read low 1.01 | locus YLR085C, strain ARP6, active compounds read low 0.996 | locus YLR262C, strain YPT6, active compounds read low 0.997 | locus YML094W, strain GIM5, active compounds read low 0.996 | locus YMR219W, strain ESC1, active compounds read low 1 | locus YMR263W, strain SAP30, active compounds read low 0.998 | locus YNL153C, strain GIM3, active compounds read low 0.987 | locus YNL298W, strain CLA4 (second series), active compounds read low 1.02 | locus YNL322C, strain KRE1, active compounds read low 1 | locus YNR030W, strain Alg12, active compounds read low 1.01 | locus YPL055C, strain LGE1, active compounds read low 1.01 | locus YPL241C, strain CIN2, active compounds read low 1.03 | locus YPR135W, strain CTF4, active compounds read low 1.02
